# Laboratory results published in article PMC7862700, “An all-to-all approach to the identification of sequence-specific readers for epigenetic DNA modifications on cytosine”.
# How the values were obtained:
# Test in all cases: DAPPL (digital affinity profiling via proximity ligation, sequencing); 10 mM Tris-HCl pH 7.5, 50 mM NaCl, 1 mM DTT, 4% glycerol, room temperature, 30 min; GST-TFs on glutathione beads, 16-mer random dsDNA library, 0.1% formaldehyde crosslink after washing; high values mean tight binding
# FEV = target: T1, FEV (Homo sapiens, UniProt Q99581 1-238); conditions: protein: recombinant; tags: N-terminal GST; dsDNA, one strand shown
# T1 sequence: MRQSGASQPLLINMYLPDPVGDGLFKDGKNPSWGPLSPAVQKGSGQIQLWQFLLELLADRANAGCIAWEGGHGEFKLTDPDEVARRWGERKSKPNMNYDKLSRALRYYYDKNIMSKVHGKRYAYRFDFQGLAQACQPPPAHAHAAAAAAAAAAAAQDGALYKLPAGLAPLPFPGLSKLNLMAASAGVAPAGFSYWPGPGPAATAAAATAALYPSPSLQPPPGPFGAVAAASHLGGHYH
# In short: (§1)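 Binding signal is given per hexamer as its read frequency for a factor divided by its frequency in the tag-only sample. GST-fused human transcription factors were expressed in yeast, captured on glutathione beads, barcoded with DNA and pooled with that sample, then incubated with 200 nmole of a 16-mer random double-stranded DNA library in Tris/NaCl/DTT/glycerol buffer for 30 min at room temperature. The pools were then washed, crosslinked, proximity-ligated, amplified by PCR and sequenced on an Illumina NextSeq500.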
# ETV5 = ETV5 (Homo sapiens, UniProt P41161 1-510); conditions: protein: recombinant; tags: N-terminal GST; dsDNA, one strand shown
# Sequence of ETV5 (P41161 whole entry): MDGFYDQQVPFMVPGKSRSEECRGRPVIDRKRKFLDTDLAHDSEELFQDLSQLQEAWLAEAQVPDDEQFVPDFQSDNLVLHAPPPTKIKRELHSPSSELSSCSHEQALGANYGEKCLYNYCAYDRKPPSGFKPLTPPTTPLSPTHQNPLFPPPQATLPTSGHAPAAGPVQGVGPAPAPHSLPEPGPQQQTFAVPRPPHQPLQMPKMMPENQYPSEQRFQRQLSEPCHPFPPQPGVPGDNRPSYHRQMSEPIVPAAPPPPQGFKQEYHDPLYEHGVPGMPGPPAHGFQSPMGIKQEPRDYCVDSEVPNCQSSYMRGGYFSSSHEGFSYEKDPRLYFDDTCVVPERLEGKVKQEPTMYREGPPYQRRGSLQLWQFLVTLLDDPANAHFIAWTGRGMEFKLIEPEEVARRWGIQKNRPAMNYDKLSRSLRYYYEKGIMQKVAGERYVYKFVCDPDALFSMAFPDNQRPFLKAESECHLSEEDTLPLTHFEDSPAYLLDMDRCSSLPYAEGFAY
# In short: as §1
# HSF1 = HSF1 (Homo sapiens, UniProt Q00613 1-529); conditions: protein: recombinant; tags: N-terminal GST; chain copies: 3; dsDNA, one strand shown
# Sequence of HSF1 (Q00613 whole entry): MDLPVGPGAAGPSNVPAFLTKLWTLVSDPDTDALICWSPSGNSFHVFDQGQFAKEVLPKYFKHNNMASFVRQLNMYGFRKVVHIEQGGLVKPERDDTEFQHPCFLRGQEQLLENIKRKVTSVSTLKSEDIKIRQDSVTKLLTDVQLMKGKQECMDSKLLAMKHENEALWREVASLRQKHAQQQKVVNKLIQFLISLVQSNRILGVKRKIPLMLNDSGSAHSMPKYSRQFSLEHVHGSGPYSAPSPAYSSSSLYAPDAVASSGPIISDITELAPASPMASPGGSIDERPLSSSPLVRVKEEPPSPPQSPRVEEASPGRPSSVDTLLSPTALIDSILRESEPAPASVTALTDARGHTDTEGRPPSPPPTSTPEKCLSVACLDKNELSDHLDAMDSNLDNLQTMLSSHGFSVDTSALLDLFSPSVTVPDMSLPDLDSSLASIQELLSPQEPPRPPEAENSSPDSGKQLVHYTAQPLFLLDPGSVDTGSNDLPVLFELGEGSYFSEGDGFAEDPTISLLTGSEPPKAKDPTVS
# In short: as §1
# SPIC = target: T2, SPIC (Homo sapiens, UniProt Q8N5J4 1-248); conditions: protein: recombinant; tags: N-terminal GST; dsDNA, one strand shown
# T2 sequence: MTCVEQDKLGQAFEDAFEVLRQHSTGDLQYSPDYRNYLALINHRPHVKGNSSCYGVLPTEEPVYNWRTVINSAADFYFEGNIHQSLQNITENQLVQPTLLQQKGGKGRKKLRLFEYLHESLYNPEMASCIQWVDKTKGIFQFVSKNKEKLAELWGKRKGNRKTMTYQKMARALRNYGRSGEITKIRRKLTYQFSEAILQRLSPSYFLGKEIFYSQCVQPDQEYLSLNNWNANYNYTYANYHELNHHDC
# In short: as §1
# ELF4 = ELF4 (Homo sapiens, UniProt Q99607 1-663); conditions: protein: recombinant; tags: N-terminal GST; dsDNA, one strand shown
# Sequence of ELF4 (Q99607 whole entry): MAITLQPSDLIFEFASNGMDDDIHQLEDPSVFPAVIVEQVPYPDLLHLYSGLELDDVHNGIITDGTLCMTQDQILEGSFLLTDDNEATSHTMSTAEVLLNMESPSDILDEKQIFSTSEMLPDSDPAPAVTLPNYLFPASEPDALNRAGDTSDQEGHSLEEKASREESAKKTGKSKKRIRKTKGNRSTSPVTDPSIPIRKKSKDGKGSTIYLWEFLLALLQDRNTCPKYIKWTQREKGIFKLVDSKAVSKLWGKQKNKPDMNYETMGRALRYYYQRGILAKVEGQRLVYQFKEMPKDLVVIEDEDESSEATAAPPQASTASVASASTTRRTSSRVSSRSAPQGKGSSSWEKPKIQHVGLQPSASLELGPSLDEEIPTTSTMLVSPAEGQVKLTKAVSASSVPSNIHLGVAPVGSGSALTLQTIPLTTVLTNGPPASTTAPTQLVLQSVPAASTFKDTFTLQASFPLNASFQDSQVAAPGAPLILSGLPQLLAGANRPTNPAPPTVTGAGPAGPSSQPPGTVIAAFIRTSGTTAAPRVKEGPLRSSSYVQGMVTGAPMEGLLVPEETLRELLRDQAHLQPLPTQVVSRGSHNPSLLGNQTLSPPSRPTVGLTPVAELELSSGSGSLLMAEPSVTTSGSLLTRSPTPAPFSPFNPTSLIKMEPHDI
# In short: as §1
# ELK4 = target: T3, ELK4 (Homo sapiens, UniProt P28324-2 1-405); conditions: protein: recombinant; tags: N-terminal GST; dsDNA, one strand shown
# T3 sequence: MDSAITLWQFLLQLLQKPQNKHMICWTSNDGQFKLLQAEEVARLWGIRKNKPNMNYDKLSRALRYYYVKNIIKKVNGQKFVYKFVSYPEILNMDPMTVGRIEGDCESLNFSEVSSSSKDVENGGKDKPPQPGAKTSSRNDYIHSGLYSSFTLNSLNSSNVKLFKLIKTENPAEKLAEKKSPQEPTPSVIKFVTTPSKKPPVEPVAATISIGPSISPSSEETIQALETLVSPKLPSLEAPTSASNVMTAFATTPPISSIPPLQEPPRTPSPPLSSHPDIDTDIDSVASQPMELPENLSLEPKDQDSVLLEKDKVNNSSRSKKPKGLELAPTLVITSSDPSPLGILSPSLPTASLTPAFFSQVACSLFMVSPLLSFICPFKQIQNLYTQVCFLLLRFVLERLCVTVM
# In short: as §1
# ETV2 = target: T4, ETV2 (Homo sapiens, UniProt O00321 1-342); conditions: protein: recombinant; tags: N-terminal GST; dsDNA, one strand shown
# T4 sequence: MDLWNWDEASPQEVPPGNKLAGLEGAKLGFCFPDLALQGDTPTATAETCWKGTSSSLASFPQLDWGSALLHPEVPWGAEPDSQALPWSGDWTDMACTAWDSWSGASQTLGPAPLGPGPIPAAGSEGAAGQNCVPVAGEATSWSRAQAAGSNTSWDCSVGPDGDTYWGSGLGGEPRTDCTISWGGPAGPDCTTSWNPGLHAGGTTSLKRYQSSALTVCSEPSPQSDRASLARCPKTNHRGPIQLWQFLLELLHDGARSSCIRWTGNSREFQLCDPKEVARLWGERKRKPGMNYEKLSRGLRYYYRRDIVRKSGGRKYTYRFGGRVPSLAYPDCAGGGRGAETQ
# In short: as §1
# ELF3 = target: T5, ELF3 (Homo sapiens, UniProt P78545 1-371); conditions: protein: recombinant; tags: N-terminal GST; dsDNA, one strand shown
# T5 sequence: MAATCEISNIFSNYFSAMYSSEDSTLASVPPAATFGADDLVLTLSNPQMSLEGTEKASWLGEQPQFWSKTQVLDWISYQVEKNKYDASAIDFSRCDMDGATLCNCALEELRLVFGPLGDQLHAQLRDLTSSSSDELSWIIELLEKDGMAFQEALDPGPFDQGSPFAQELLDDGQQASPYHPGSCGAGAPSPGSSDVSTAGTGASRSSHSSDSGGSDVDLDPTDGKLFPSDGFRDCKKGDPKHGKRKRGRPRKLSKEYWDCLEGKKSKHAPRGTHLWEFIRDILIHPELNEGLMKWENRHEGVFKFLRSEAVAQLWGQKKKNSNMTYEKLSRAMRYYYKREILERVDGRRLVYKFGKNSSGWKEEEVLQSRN
# In short: as §1
# CRX = CRX (Homo sapiens, UniProt O43186 1-299); conditions: protein: recombinant; tags: N-terminal GST; dsDNA, one strand shown
# Sequence of CRX (O43186 whole entry): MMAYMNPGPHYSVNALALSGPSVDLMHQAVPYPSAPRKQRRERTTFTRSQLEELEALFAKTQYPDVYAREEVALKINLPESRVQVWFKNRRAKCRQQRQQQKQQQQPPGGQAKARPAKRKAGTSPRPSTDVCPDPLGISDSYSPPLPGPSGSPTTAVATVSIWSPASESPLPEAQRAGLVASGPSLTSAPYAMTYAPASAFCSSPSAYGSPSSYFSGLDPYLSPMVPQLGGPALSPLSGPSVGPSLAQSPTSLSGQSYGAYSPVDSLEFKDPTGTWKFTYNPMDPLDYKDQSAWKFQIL
# In short: as §1
# ETV1 = ETV1 (Homo sapiens, UniProt P50549 1-477); conditions: protein: recombinant; tags: N-terminal GST; dsDNA, one strand shown
# Sequence of ETV1 (P50549 whole entry): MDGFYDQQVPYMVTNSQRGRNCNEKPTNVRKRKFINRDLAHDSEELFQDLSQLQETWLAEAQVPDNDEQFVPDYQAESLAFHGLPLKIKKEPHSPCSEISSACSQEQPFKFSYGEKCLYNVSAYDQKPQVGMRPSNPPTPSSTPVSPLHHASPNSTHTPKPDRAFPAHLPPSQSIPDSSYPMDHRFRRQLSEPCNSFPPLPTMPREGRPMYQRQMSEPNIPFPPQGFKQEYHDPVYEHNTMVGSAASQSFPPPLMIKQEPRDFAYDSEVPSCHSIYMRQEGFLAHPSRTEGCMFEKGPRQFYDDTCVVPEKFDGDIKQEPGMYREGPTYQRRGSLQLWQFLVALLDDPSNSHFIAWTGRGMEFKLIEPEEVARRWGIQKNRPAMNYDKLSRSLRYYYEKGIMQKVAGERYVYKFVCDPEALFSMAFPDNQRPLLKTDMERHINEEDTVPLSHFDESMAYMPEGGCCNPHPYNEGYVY
# In short: as §1
# ERF = target: T6, ERF (Homo sapiens, UniProt P50548 1-548); conditions: protein: recombinant; tags: N-terminal GST; dsDNA, one strand shown
# T6 sequence: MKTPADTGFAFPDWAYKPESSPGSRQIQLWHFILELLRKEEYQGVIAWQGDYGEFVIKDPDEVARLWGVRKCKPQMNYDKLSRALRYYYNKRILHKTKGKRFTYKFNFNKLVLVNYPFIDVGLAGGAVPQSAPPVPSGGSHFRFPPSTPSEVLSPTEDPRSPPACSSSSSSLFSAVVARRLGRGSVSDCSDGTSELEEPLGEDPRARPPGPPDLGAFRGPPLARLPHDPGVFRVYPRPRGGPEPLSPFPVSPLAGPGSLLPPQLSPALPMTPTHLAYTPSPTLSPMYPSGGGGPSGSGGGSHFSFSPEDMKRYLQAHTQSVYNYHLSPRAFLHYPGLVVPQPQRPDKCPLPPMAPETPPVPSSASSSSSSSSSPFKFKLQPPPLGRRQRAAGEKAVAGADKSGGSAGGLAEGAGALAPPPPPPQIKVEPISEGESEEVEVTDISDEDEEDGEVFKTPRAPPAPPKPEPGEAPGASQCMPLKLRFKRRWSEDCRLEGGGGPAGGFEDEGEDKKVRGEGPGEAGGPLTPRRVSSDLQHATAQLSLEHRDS
# In short: as §1
# ETV3L = target: T7, ETV3L (Homo sapiens, UniProt Q6ZN32 1-361); conditions: protein: recombinant; tags: N-terminal GST; dsDNA, one strand shown
# T7 sequence: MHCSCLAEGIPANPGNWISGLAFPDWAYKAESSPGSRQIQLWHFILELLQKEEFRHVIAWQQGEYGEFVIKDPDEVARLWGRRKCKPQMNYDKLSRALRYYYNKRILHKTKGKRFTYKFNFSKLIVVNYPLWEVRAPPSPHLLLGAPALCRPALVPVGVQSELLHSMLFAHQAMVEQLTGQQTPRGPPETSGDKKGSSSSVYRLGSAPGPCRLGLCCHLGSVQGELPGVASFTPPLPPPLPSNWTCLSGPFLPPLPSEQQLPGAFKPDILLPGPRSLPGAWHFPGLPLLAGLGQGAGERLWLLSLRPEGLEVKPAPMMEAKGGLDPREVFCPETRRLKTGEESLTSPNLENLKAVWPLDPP
# In short: as §1
# ETS2 = target: T8, ETS2 (Homo sapiens, UniProt P15036 1-469); conditions: protein: recombinant; tags: N-terminal GST; dsDNA, one strand shown
# T8 sequence: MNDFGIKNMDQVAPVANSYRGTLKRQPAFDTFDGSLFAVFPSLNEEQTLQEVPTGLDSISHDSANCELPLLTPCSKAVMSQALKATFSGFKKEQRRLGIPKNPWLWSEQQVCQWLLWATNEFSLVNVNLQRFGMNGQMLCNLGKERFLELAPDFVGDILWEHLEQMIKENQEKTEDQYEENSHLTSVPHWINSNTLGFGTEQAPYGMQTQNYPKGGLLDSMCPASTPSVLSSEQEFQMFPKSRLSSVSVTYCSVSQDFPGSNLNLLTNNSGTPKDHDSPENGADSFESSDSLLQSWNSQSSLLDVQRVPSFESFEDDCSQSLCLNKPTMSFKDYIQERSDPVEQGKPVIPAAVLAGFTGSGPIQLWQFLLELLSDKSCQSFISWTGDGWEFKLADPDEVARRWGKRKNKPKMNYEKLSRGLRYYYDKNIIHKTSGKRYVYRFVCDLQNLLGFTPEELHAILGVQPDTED
# In short: as §1
# SPDEF = target: T9, SPDEF (Homo sapiens, UniProt O95238 1-335); conditions: protein: recombinant; tags: N-terminal GST; dsDNA, one strand shown
# T9 sequence: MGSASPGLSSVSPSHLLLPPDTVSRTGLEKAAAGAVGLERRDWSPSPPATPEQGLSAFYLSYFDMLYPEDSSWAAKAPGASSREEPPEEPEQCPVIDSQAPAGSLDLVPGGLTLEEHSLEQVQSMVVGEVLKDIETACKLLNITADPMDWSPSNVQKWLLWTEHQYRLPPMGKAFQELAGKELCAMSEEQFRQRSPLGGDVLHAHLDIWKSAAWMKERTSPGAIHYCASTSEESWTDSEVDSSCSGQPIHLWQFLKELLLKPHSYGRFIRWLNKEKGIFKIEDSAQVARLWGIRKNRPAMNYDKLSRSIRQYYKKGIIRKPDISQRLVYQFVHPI
# In short: as §1
# ETV7 = target: T10, ETV7 (Homo sapiens, UniProt Q9Y603 1-341); conditions: protein: recombinant; tags: N-terminal GST; dsDNA, one strand shown
# T10 sequence: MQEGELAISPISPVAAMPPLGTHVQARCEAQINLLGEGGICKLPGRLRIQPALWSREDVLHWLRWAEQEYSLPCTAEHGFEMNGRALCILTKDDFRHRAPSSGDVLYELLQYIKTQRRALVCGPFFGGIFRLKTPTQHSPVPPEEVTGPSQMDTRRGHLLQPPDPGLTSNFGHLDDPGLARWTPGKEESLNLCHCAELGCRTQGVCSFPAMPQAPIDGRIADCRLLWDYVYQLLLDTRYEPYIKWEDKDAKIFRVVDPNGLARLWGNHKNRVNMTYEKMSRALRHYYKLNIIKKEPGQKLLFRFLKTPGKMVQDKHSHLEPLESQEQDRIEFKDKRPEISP
# In short: as §1
# ELF5 = target: T11, ELF5 (Homo sapiens, UniProt Q9UKW6-2 1-255); conditions: protein: recombinant; tags: N-terminal GST; dsDNA, one strand shown
# T11 sequence: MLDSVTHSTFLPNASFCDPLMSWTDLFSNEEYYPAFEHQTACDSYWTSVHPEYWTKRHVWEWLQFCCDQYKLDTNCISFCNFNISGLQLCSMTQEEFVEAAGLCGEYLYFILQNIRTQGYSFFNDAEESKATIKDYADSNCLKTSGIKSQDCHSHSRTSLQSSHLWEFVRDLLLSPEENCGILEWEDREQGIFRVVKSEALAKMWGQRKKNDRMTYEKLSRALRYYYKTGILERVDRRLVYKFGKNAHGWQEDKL
# In short: as §1
# ETV3 = target: T12, ETV3 (Homo sapiens, UniProt P41162-2 1-143); conditions: protein: recombinant; tags: N-terminal GST; dsDNA, one strand shown
# T12 sequence: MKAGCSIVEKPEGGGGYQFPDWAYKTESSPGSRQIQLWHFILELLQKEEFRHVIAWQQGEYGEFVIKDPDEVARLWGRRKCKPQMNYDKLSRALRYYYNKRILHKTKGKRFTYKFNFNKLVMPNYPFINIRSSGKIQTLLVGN
# In short: as §1
# ETV6 = ETV6 (Homo sapiens, UniProt P41212 1-452); conditions: protein: recombinant; tags: N-terminal GST; dsDNA, one strand shown
# Sequence of ETV6 (P41212 whole entry): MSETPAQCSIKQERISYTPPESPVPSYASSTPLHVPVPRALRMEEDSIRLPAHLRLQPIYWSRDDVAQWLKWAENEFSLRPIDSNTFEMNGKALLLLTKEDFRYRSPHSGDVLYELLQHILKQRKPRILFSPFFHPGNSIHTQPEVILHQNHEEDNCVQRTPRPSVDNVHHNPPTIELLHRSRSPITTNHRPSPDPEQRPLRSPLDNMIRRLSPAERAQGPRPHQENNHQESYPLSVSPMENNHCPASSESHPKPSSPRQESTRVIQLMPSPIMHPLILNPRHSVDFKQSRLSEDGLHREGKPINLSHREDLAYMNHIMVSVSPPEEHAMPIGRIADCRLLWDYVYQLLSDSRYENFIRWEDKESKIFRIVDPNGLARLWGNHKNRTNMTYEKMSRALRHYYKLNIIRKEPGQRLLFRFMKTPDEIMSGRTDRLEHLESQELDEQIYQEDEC
# In short: as §1
sequence,measurement,setting,value
TCCGGC,binding signal,FEV,"3.33 fold enrichment (6-mer frequency, TF over GST control)"
same,binding signal,ETV5,"2.4 fold enrichment (6-mer frequency, TF over GST control)"
same,binding signal,HSF1,"1.17 fold enrichment (6-mer frequency, TF over GST control)"
same,binding signal,SPIC,"2.2 fold enrichment (6-mer frequency, TF over GST control)"
same,binding signal,ELF4,"1.95 fold enrichment (6-mer frequency, TF over GST control)"
same,binding signal,ELK4,"2.03 fold enrichment (6-mer frequency, TF over GST control)"
same,binding signal,ETV2,"2.4 fold enrichment (6-mer frequency, TF over GST control)"
same,binding signal,ELF3,"1.97 fold enrichment (6-mer frequency, TF over GST control)"
same,binding signal,CRX,"1.1 fold enrichment (6-mer frequency, TF over GST control)"
same,binding signal,ETV1,"2.31 fold enrichment (6-mer frequency, TF over GST control)"
same,binding signal,ERF,"2.13 fold enrichment (6-mer frequency, TF over GST control)"
same,binding signal,ETV3L,"2.23 fold enrichment (6-mer frequency, TF over GST control)"
same,binding signal,ETS2,"2.08 fold enrichment (6-mer frequency, TF over GST control)"
same,binding signal,SPDEF,"3.14 fold enrichment (6-mer frequency, TF over GST control)"
same,binding signal,ETV7,"1.95 fold enrichment (6-mer frequency, TF over GST control)"
same,binding signal,ELF5,"2.67 fold enrichment (6-mer frequency, TF over GST control)"
same,binding signal,ETV3,"2.32 fold enrichment (6-mer frequency, TF over GST control)"
same,binding signal,ETV6,"2.28 fold enrichment (6-mer frequency, TF over GST control)"
